# Compound activity (PubChem BioAssay)
# VDR inh: Inhibitors of the vitamin D receptor (VDR): qHTS | Vitamin D3 receptor (Homo sapiens), P11473 | VDR-SRC2-3 peptide fluorescence polarization, 2 h | Potency, µM, for the others: max response, negative = inhibition, most hits filed as inhibitors | 400,000 compounds, 0.93% hits | AID 504847, 2011; note: potency is the fitted concentration of half-maximal effect; % is set by controls: 0 for no effect and ±100 for the full control effect
# Target sequence (P11473 whole entry, looked up): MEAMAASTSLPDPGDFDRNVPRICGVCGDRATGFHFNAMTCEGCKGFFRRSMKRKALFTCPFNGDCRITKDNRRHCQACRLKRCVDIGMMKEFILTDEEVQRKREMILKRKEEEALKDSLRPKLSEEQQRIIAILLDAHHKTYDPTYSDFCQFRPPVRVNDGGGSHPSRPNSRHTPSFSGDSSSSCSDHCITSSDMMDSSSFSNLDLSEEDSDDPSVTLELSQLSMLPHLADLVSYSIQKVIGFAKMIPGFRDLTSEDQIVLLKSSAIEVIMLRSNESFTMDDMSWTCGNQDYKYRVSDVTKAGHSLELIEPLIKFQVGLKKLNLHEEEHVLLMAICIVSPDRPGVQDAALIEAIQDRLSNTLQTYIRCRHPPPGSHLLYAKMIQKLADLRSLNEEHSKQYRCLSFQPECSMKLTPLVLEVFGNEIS
#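 Measured by FP: displacement of SRC2-3 coactivator peptide from VDR by library compounds, following a two-hour ambient incubation.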
# Coupling enz: qHTS Assay for Inhibitors of Fructose-1,6-bisphosphate Aldolase from Giardia Lamblia: Coupling assay counterscreen. AID 2472, 2010. activity change, negative = inhibition, % at 58.2 µM, hits read low. 290,000 compounds, 0.67% hits. coupling enzyme system counterscreen, AmpLite Red fluorescence; in the data active = activity change below about -30%; note: % is set by controls: 0 for no effect and ±100 for the full control effect
#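 Compounds tested against the coupling enzymes alone at 57.5 uM final; readout was AmpLite Red fluorescence (525/598 nm) after 20 min at RT.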
# HttQ103 aggreg: qHTS Multiplex Assay to Identify Dual Action Probes in a Cell Model of Huntington: Aggregate Formation (GFP). PC12 HttQ103-GFP aggregates, Acumen cytometry, 40 h. Potency, µM (doses to about 46.1 µM), for inactives: top-dose activity change, negative = inhibition, actives largely listed as inhibitors. 220,000 compounds, 1.1% hits. AID 1688, 2009; note: potency is the fitted concentration of half-maximal effect; % is set by controls: 0 for no effect and ±100 for the full control effect; nearly all actives have a fitted effect of over 60% in size
#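 Aggregates are detected as GFP objects 1–25 µm with signal 6 STDEV over background in lysates of induced PC12 cells. These carry Huntingtin exon 1 with 103 glutamines fused to GFP under an ecdysone promoter; compounds titrated.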
# JMJD2E inh: qHTS Assay for Inhibitors of Human Jumonji Domain Containing 2E (JMJD2E); 230,000 compounds, 1.6% hits; AID 2147, 2009; Potency, µM (titrated, usually from 57.1 µM), inactives show at the highest dose activity change, negative = inhibition, actives largely listed as inhibitors; JMJD2E catalytic domain, FDH-coupled NADH fluorescence (FDH is formaldehyde dehydrogenase); Lysine-specific demethylase 4E (Homo sapiens), B2RXH2; active = well fitted inhibition curve with a large enough effect, not every such curve was filed as active; inconclusive = small, poorly fitted or top-dose-only effect, or another doubt; inactive = no such curve, though single readings can be large or run the other way;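 note: potency is the fitted concentration of half-maximal effect; 0% = wells with enzyme and -100% = buffer wells without enzyme; nearly all actives have a fitted effect of over 50% in size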
# Target sequence (B2RXH2 1-337 limits assumed): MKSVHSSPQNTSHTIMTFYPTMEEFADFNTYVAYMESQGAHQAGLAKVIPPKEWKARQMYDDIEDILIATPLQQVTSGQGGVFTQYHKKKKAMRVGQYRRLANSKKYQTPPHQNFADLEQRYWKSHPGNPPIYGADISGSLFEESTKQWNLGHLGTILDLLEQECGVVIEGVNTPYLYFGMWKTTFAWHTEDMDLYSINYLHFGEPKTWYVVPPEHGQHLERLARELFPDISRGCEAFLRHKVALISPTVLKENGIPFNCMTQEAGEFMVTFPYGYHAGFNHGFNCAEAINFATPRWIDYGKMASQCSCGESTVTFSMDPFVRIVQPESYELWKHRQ
# GoLoco inh red: qHTS Assay for Inhibitors of RGS12 GoLoco Motif Activity (Red Fluorophore) | Gai1:RGS12 GoLoco peptide FP, rhodamine, 10 min | Potency, µM (titrated, usually from 61.6 µM), without a hit: top-dose activity, negative = inhibition, actives largely listed as inhibitors | 230,000 compounds, 0.44% hits | AID 880, 2007; active = well fitted inhibition curve with a large enough effect, not every such curve was filed as active; inactive = no such curve, though single readings can be large or run the other way; note: potency is the fitted concentration of half-maximal effect; % is set by controls: 0 for no effect and ±100 for the full control effect; nearly all actives have a fitted effect of over 30% in size
# HTT cytoprotect: qHTS Multiplex Assay to Identify Dual Action Probes in a Cell Model of Huntington: Cytoprotection (ATP); 230,000 compounds, 0.14% hits; PC12 HTT-Q103 induced, cytoprotection, ATP luminescence, 40 h; Potency, µM (series often up to 56.4 µM), without a hit: cytoprotection (ATP increase), usual class: activators; note: potency is the fitted concentration of half-maximal effect; % of control where 0% means no effect; nearly all actives have a fitted effect of over 45% in size
#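 PC12 cells stably carrying ecdysone-inducible Htt exon 1 (Q103)–GFP were induced with 100 nM tebufenozide (final) alongside library compounds in a dose series. Cytoprotection was scored as retained ATP by ATPlite luminescence.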
# The depositor's hits bear a star; ? = inconclusive; / = not tested or not shown; ! = not confirmed by another sample; [ ] = another dose, or the depositor's remark. Most compounds without a hit are left out; they make up all but 2.3% or so of the library. Unless noted, calls come from the whole dose curve; as a rule, active = well fitted curve in the direction sought with a large enough effect; inconclusive = small, poorly fitted or top-dose-only effect, or another doubt; inactive = no such curve, though single readings can be large; an effect the other way counts as inactive or inconclusive.
SMILES,VDR inh,Coupling enz,HttQ103 aggreg,JMJD2E inh,GoLoco inh red,HTT cytoprotect
O=C(c1ccc(-c2ccc(Cl)cc2)o1)N1CCN(c2ccc([N+](=O)[O-])cc2Cl)CC1,4.2%,0.4,7.08µM*,-2.1%,2.3%,2.7%[10 µM]
CCOc1ccc(N2C(=O)CN=C2Nc2ccccc2Cl)cc1,-15.2%,/,14.4%,0.1%,4.0%,5.3%
COc1cccc2sc(N(Cc3cccnc3)C(=O)c3ccc(S(=O)(=O)N(C)C)cc3)nc12,12.0%,/,/,/,/,/
CCCCC1CCC(C(=O)Nc2ccc(N3CCOCC3)cc2N2CCOCC2)CC1 (centres undefined),18.5%,/,/,/,/,/
CC(=O)OC/C=C(C)/C=C/C=C(C)/C=C/C1=C(C)CCCC1(C)C,39.8µM*!,2.9,/,-2.5%,-8.8%,9.4%
C[n+]1cnc(-c2ccccc2)cc1-c1ccccc1,0.9%,1.0,5.3%,?,14.1µM*,/
Cn1nc(CC(=O)Nc2ccc(N3CCN(C(=O)OC(C)(C)C)CC3)cc2)c2ccccc2c1=O,-11.4%,-0.7,3.98µM*,-5.6%,-6.7%,32.1%[10 µM]
CSc1ccccc1C(=O)C1CCCN(C(=O)c2cncs2)C1 (centres undefined),31.6µM*,0.1,/,/,/,/
N#CCCS(=O)(=O)c1ccccc1,-7.4%,1.6,/,16.6%,-2.7%,20.2%
O=C(/C=C/c1cn(-c2ccccc2)nc1-c1cccnc1)c1ccco1,50.1µM*,-0.3,?,?,3.1%,-62.3%
C=CCNC(=O)c1ccccc1NC(=O)C1COc2ccccc2O1 (centres undefined),4.8%,-1.1,3.55µM*,12.5%,220.5%,-65.3%[10 µM]
CCOC(=O)c1cc(-c2ccccc2)sc1NC(=O)CC,?,2.5,-7.5%,-1.7%,2.4%,-7.7%[10 µM]
O=C1C(Cl)=C(N2CCC(C(=O)O)CC2)C(=O)c2ccccc21,?,-28.5,10.1%[9.22 µM],-20.3%,3.5%,-4.0%[10 µM]
CC(NC(=O)CCCCCCN1C(=O)c2ccccc2C1=O)c1ccc2c(c1)CCCC2 (centres undefined),-17.1%,4.5,10µM*,-5.5%,-9.9%,-14.7%[10 µM]
C=C(CN(C)C)C(=O)c1ccc2c(c1)OCO2,79.4µM*,/,/,/,/,/
C[C@@H](NCCCn1ccc(NC(=O)OCc2ccccc2)nc1=O)c1cccc2ccccc12,-1.4%,/,/,/,/,/
COc1ccc(/C=N/n2c(N)c(S(=O)(=O)c3cccs3)c3nc4ccccc4nc32)cc1OC,8.9%,1.2,-0.4%,?,1.8%,?
COc1ccc(-n2nc(C(=O)N3CCCCC3)c3ccccc3c2=O)cc1,18.0%,-0.9,2.82µM*,-5.3%,-4.6%,10.1%
C[C@@H]1O[C@@H](OC[C@@H]2O[C@@H](Oc3c(-c4ccc(O)c(O)c4)oc4cc(O)cc(O)c4c3=O)[C@H](O)[C@H](O)[C@@H]2O)[C@H](O)[C@H](O)[C@@H]1O,/,/,/,/,/,-0.4%
Fc1ccc(N2CCN(Cc3nnc(-c4ccccc4)o3)CC2)cc1,16.2%,-2.6,24.8%,5.2%,6.7%,13.6%[10 µM]
O=C(O)c1ccc(-c2ncc[nH]2)cc1,44.7µM*,-0.5,4.5%,?,9.6%,-10.1%
Cc1ccc(CNC(=O)c2cn(C)c(=O)c3c2c2ccccc2n3C)o1,-8.8%,-4.5,-3.0%,?,-16.5%,-13.2%
Cc1cccc(N2C(=O)/C(=C\c3ccc(OC(F)F)cc3)c3ccccc3C2=O)c1,35.5µM*,-0.1,?,?,3.3%,-4.4%[10 µM]
CN(c1ccc(Cl)cc1)c1cc(=O)n(C)c2ccccc12,-2.8%,1.9,-2.6%,-7.3%,6.6%,-36.4%
CC(=O)n1nnc2ccccc21,-7.2%,3.2,/,/,/,/
SMILES,VDR inh,Coupling enz,HttQ103 aggreg,JMJD2E inh,GoLoco inh red,HTT cytoprotect
COc1ccccc1CNc1nc(-c2ccc(N(C)C)cc2)nc2ccccc12,?,-32.3*,/,?,-36.7%,-98.9%
CCC(SCC(=O)OC)C(=O)Nc1nnc(C(C)C)s1 (centres undefined),-8.6%,-1.1,19.5%,-14.1%,0.8%,14.8%
Cc1cccc(N2C(S)=C(C#N)C(=O)NC2c2ccco2)c1 (centres undefined),28.2µM*,11.3,19.9%[9.22 µM],?,18.2%,18.6%[10 µM]
COC(=O)CCCC1=CC2=C(c3ccccc3)C(=O)C(C)(OC(=O)C3CCCC3)C(=O)C2=CN1CCCCO (centres undefined),2.7%,-24.0,-7.2%[9.22 µM],?,-10.9%[14.2 µM],-8.4%[10 µM]
COc1cc2c(cc1OC)C(c1ccc(-c3ccccc3Cl)o1)=NCC2,-7.4%,-1.7,?,-12.7%,5.0%,-40.2%
CC(C)C(=O)NC(c1ccccc1)c1cc([N+](=O)[O-])c2cccnc2c1O (centres undefined),-5.6%,-8.8,8.91µM*,?,4.1%,-8.1%[10 µM]
O=C(c1cc2nc(-c3ccc(F)cc3)cc(C(F)(F)F)n2n1)N1CCCCC1c1cccnc1 (centres undefined),8.0%,-0.2,8.91µM*,?,-2.2%,-45.7%
CC(=O)Nc1n[nH]c(=S)s1,50.1µM*,/,/,/,/,/
CS(=O)(=O)c1ccc(Cl)c(NC(=O)CCN2C(=O)C3CC=CCC3C2=O)c1 (centres undefined),-6.0%,/,/,/,/,/
O=C(NC(=S)Nc1ccccc1N1CCCC1)c1ccco1,-2.9%,-37.7*,3.0%[9.22 µM],-25.3%,5.9%,17.7%[10 µM]
O=C1CCNc2c(Cl)cccc21,-13.9%,2.5,13.5%[9.22 µM],-2.0%,4.47µM*,38.4%[10 µM]
C=CCN=c1scc(-c2ccc3c(c2)NC(=O)CO3)n1/N=C(\C)c1ccccn1,-11.2%,-1.5,5.01µM*,-10.9%,-3.3%,-52.7%[10 µM]
O=S(=O)(c1ccsc1)N1CC=C(c2ccccc2)CC1,-0.4%,/,/,/,/,/
Oc1ccc(Nc2nc3ccccc3nc2Nc2ccc(O)cc2)cc1,?,-11.6,?,-18.0%,2.51µM*,?
O=c1c2cc(N3CCOCC3)ccc2[nH]c(=S)n1Cc1ccccn1,-5.7%,-40.6*,-1.6%,?,-16.1%,-16.0%
Cc1cccc(NC(=O)C2CCN(S(=O)(=O)c3ccc4c(c3)CCCC(=O)N4)CC2)c1,5.8%,/,/,/,/,/
O=c1ncccn1[C@@H]1O[C@H](CO)[C@@H](O)[C@H]1O,7.2%,-0.4,/,/,/,/
c1ccc2c(c1)SCc1c-2[nH]c2ccccc12,10µM*,-8.8,/,/,/,/
